# Reference: PubChem BioAssay (NCATS)
# Records with an inconclusive call do not appear. Where a call stands in place of a potency, no number is given. Calls of active or inactive are those of the source. The call rests on the fitted dose curve; in most records, active means well fitted inhibition curve with a large enough effect; inconclusive means small, poorly fitted or top-dose-only effect; inactive means no such curve, though single readings can be large or run the other way.
# Target: Protein phosphatase 1D (Homo sapiens) (UniProt O15297)
# Sequence (O15297 whole entry, looked up): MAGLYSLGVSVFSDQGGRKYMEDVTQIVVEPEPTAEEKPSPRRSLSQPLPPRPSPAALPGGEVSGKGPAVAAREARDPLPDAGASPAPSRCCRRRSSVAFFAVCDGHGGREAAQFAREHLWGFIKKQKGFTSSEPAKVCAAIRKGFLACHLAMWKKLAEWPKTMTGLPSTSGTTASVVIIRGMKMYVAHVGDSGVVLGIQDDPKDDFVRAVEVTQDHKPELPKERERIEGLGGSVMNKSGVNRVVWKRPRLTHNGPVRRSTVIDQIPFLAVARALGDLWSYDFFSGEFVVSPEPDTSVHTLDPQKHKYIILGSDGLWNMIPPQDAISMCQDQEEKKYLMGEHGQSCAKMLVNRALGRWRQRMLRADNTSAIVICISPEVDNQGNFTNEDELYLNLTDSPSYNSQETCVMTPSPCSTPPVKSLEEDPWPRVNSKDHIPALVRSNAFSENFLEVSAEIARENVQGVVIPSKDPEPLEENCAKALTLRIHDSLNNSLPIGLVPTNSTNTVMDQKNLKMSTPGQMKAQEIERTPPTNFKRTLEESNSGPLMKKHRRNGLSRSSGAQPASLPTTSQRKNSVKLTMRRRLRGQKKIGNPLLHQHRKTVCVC
# Assay: RapidFire Mass Spectrometry qHTS Assay for Modulators of WT P53-Induced Phosphatase 1 (WIP1) (AID 1347424)
# Conditions: WIP1 dephosphorylation of phosphopeptide, RapidFire MS; series mostly up to 63 µM
# Source text: Assay Provider (PI): Nathan Coussens Ph. D.
# National Center for Advancing Translational Sciences (NCATS), Rockville, MD
# National Institute of Health (NIH), Bethesda, Maryland
# WT P53-Induced Phosphatase 1 (WIP1) is a member of the magnesium-dependent serine/threonine protein phosphatase (PPM) family and is induced by P53 in response to DNA damage. In several human cancers, the WIP1 protein is overexpressed, which is generally associated with a worse prognosis. Although WIP1 is an attractive therapeutic target, no potent, selective, and bioactive small-molecule modulator with favorable pharmacokinetics has been reported. Phosphatase enzymes are among the most challenging targets for small molecules because of the difficulty of achieving both modulator selectivity and bioavailability. Another major obstacle has been the availability of robust and physiologically relevant phosphatase assays that are suitable for high-throughput screening.
# Here, we describe two orthogonal biochemical WIP1 activity assays that utilize phosphopeptides from native WIP1 substrates. We optimized a RapidFire MS assay to quantify the enzymatically dephosphorylated peptide reaction product in a 384-well format. Additionally, a redshifted Rhodamine-PBP fluorescence assay was optimized in a 1,536-well format to enable real-time WIP1 activity measurements through the detection of the orthogonal reaction product, Pi. We validated these two optimized assays by quantitative high-throughput screening against the National Center for Advancing Translational Sciences (NCATS) Pharmaceutical Collection and used secondary assays to confirm and evaluate inhibitors identified in the primary screen.
# SEQUENCE No. (e.g., 1, 2, 3, etc.); […] (e.g., Cells, Incubation, Reagent, etc.); VALUE; DESCRIPTION
# 1; Reagent; 50 uL; dispensed assay buffer: 0.1% formic acid in water (10 uL : 40 uL) solution in column 1
# 3; Library Compounds; 63 nL; library compounds in DMSO, columns 3-24
# 4; Control Compounds; 63 nL; DMSO in wells I-P, columns 1-2, GSK830371 (10 uM, final) in wells A-H, column 2
# 5; Time; 1 hr; incubation
# 6; Substrate; 2 uL; VEPPL-pS-QETFS (10 uM) in assay buffer, column 2-24
# 7; Time; 5 min; incubation
# 8; Reagent; 2 uL; 0.5% formic acid in water, columns 2-24
# 9; Reagent; 38 uL; VEPPL-S-QETF*S in 0.1% formic acid, columns 2-24
# 10; Detection; mass spec; RapidFire mass spectrometry
# NOTES (numbers refer to sequence above)
# 1, 2, 6; dispensed reagent in White Nunc 384-well PP microplates (264573); assay buffer: 50 mM Tris-HCl pH 7.5, 30 mM MgCl2, 1 mM TCEP, 0.1 mM EGTA, 75 ug/mL BSA.
# 2, 6, 8, 9; Dispensed with BioRaptr (Beckman Coulter)
# 2, 6, 9; Final concentrations: 10 nM WIP1; 2 uM VEPPL-pS-QETFS; 1 uM VEFFL-S-QETF*S
# 3 & 4; Kalypsys Pintool transfer (Wako USA), Tip wash sequence: water, DMSO, methanol, 20 sec vacuum dry.
# 5 & 7; incubation at room temperature
# 10; RapidFire mass spectrometry read using the Agilent RapidFire 360 (Clausse, 2019)
# Clausse V, et al. Physiologically relevant orthogonal assay for the discovery of small-molecule modulators of WIP1 […] in high-throughput screens. J Biol Chem. 2019, 294(46): 17654-17668. doi:10.1074/jbc.RA119.010201
row,SMILES,Potency
1,CCCCCCCCC(=O)NCc1ccc(O)c(OC)c1,inactive
2,CC1Sc2c(C(=O)O)c(=O)c3cc(F)c(N4CCNCC4)cc3n21 (stereo not given),inactive
3,C=CCN1CC[C@]23CCCC[C@H]2[C@H]1Cc1ccc(O)cc13,inactive
4,Nc1ccccc1C(=O)OCC(O)CO (stereo not given),inactive
5,C[C@H]1CNCCc2ccc(Cl)cc21,inactive
6,C[C@H]1C(=O)O[C@@H]2CCN3CC=C(COC(=O)[C@](C)(O)[C@]1(C)O)[C@H]23,inactive
7,COc1ccc(CN2CCNCC2)c(OC)c1OC,inactive
8,O=C(O)CCCCCCNC1c2ccccc2CCc2ccccc21,inactive
9,CC[C@H](O)C(C[C@H](C)N(C)C)(c1ccccc1)c1ccccc1,inactive
10,CN(C)CCc1c[nH]c2ccccc12,inactive
11,ClCc1cccc(Cl)c1,inactive
12,C[N+](C)(C)CCOC(=O)C(O)(c1ccccc1)c1ccccc1,inactive
13,CC(C)(C)OC(=O)c1ncn2c1[C@@H]1CCCN1C(=O)c1c(Br)cccc1-2,inactive
14,CCOC(C(=O)OCCN(C)C)(c1ccccc1)c1ccccc1,inactive
15,CC(C)=CCN1CC[C@@]2(C)c3cc(O)ccc3C[C@@H]1[C@@H]2C,inactive
16,Cc1nc2ccccc2c(=O)n1-c1ccccc1Cl,inactive
17,CCOC(=O)c1cncn1C(C)c1ccccc1 (stereo not given),inactive
18,CCNc1nc(Cl)nc(NCC)n1,inactive
19,OC(O)C(Cl)(Cl)Cl,inactive
20,Nc1ccc(Cl)cc1C(=O)c1ccccc1F,inactive

row,SMILES,Potency
1,CCN1CCCC1CNC(=O)C(O)(c1ccccc1)c1ccccc1 (stereo not given),inactive
2,CC1N=C(N)OC1c1ccccc1 (stereo not given),inactive
3,Cc1c(Cl)c(=O)oc2cc(OP(=O)(OCCCl)OCCCl)ccc12,inactive
4,COc1cc(CC(C)N)cc2c1OCO2 (stereo not given),inactive
5,C#C[C@]1(O)C=C[C@H]2[C@@H]3CCC4=CC(=O)CC[C@@H]4[C@H]3CC[C@@]21CC,inactive
6,CC(C)NCC(O)c1ccc(N)c(C#N)c1 (stereo not given),inactive
7,CCC(OC(C)=O)C(CC(C)NC)(c1ccccc1)c1ccccc1 (stereo not given),inactive
8,CC(C(O)c1ccccc1)N(C)C/C=C/c1ccccc1 (stereo not given),inactive
9,C=CC[C@]1(O)CC[C@H]2[C@@H]3CCC4=CC(=O)CCC4=C3C=C[C@@]21C,inactive
10,CCCCC1C(=O)NC(=O)N(C2CCCCC2)C1=O (stereo not given),inactive
11,CCOC(=O)NC(C)(C)Cc1ccc(Cl)cc1,inactive
12,COc1cc(CC(C)N)c(OC)cc1Br (stereo not given),inactive
13,CCCCCCCCCCCC[N+](C)(C)CCOc1ccccc1,inactive
14,COc1cc(N)c(Cl)cc1C(=O)NC1CN2CCC1CC2 (stereo not given),inactive
15,Sc1ccccc1Cl,inactive
16,CCOP(=S)(OCC)O/N=C(\C#N)c1ccccc1,inactive
17,CCOC(=O)C(c1c(O)c2ccccc2oc1=O)c1c(O)c2ccccc2oc1=O,inactive
18,Cc1nnc2n1-c1sc(CCC(=O)N3CCOCC3)cc1C(c1ccccc1Cl)=NC2,inactive
19,O=C(NC(=O)c1c(F)cccc1F)Nc1cc(Cl)c(OC(F)(F)C(F)C(F)(F)F)cc1Cl (stereo not given),inactive
20,COc1cc(C[C@@H](C)N)c(OC)cc1C,inactive
